# According to the supplement of paper PMC10105736:
# Unmarked numbers belong to inactive results.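 The calls were made as follows: active = MAPPIT score above the 99th percentile of random reference set scores in the same batch; inactive = at or below it.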
# B1: Pdhb (protein)
# chain: MLRTRLIQAASSAQRAFSTSQKALAAKQMTVRDALNSALDDELARDDRVFILGEEVAQYDGAYKVSRGLWKKYGDKRVIDTPITEMGFAGIAVGAAMAGLRPVCEFMTWNFSMQAIDHIINSAAKTFYMSAGAVNVPIVFRGPNGAASGVAAQHSQCFAAWYAHCPGLKVLSPYDAEDARGLLKSAIRDPDPVVFLENELVYGTAFPVADNVADKDFLVPIGKAKVMRPGKDITLVAHSKAVETSLLAAAELAKKGIEAEVINLRSIRPLDTATIFASVRKTHHLVTVENGWPQHGVGAEICARIMEDQTFFELDAPVWRCAGVDVPMPYAKTLEAHALPRVQDLVEATLKVLGGKVGKAAAANK
# B2: Cpsf6 (protein)
# chain: MADVVLDLYAEDLDKDFAGQAQDEFGGDGVDLYDDIGGPTESAASGGGGGGTPSADGAAGPGSGEPGERNSGGPNGVYHQSSGSLTPTMNRRYQLYVGNLTWWTTDQDIANSLRDIGVSDLQEVKFFENRANGQSKGFSVISLGSESSLRAVLDQLPKKEMHGQAPVVTYPSKQALTQFESLQKTRPVPPPQQNGPPRGPAPPSMGGGPMPTGHPGGPQGGGPPGHPPRGMNSIMQPGQYRPQHMSQVPQVGGPNSGPPRMQPPMHPQGGLMGNQQPPPRYPSAQGQWPGQRPGGPRPGPPNGPPQRPMFQGGPMGMPVRGPAGPDWRRPPMHGGFPPQGPPRGLPPAPGPGGPHGAPAPHVNPAFFNQPGGPAQHPGMGGPPHGAPGPQPGMNMPPQQGMNMTPQHGPPPQFAQHGPRGPWPPPQGKPPGPFPDPQQMGPQLTEVEFEEVMSRNRTVSSSAIARAVSDAAAGEYSSAIETLVTAISLIKQSKVAHDERCKILISSLQDTLHGIEAKSYNRRERSRSRERSHRSRQRRERSTSRYRERSRERERDRDRERERDGGSYRERSRSRERERQAPDHYRDDSRSVRPRKSPEPVVAEAAEAPSSKRYYEDRERYRSSDRERRDRDRDRDRERERDRDRREEHRSRH
# B3: heix (protein)
# chain: MATSSQLLPNGNLSRNGKTKTEDGEEVEAVVGARAAGADAGVALTGRLTGHPSTSGTFMKLKTYLLALRPWSLSASLVPTLLGSALAYRSQWAEEFSLATFFLTAFTVVTVHCAGNVVNTYFDFIKGIDKQKADDRTLVDHILTKDEVVSLGAILYMAGCGGFVLLAVLSPAKMEHLALIYFGGLSSSFLYTGGIGFKYIALGDLVILILFGPISVLFAFMSQTGHLDWTTMGYAIPLALNTEAILHSNNTRDADNDRRAGIVTLAILIGRTASHVLYAMLLFAPYSLFFIFGLKYSLWFLLPLVTLPQAFQIEKRFRNEQTMHLVPRQTAKLNFFFGILYVVACCCAHQLPTFGLRRN
# B4: Vps25 (protein)
# chain: MAEFQWPWEYTFPPFFTLQPHEETRQQQLKVWTDLFLKYLRHTNRFTLSIGDQNSPLFHNEALKRRLSPELVLAILGELERSGHANPLDKRRQEWQVYWFTLEEYGNMVYDWVQETGQTNTICTLYEIASGENTSHLDFYGVDEAVLLSALRLLEEKGRCELIEMDGSHGVKFF
# B5: CG42540 (protein)
# chain: MPDSMMDMEHRDHQLHRQQQQSHHHQPPRLTASTSTFAPPAPAGSQSEERDRDRDRERDHHLHHHQSNNVASSPLPVTASIQLHQQQPQQQQQQQPLTQLQQPQLREREHHQQQQQQQQQMMQQPQQQQQMQQPQQQLPHSHHALMQQSQQQQAIHRAEARRADEEISDKASTCGKLLIFLSVALVIMTLPFSLFVCFKVVQEYERAVIFRLGRLMQGGAKGPGIFFILPCIDSYARVDLRTRTYDVPPQEVLTKDSVTVSVDAVVYYRVSNATVSIANVENAHHSTRLLAQTTLRNTMGTRHLHEILSERMTISGTMQVQLDEATDAWGIKVERVEIKDVRLPVQLQRAMAAEAEAAREARAKVIAAEGEQKASRALREASEVIGDSPAALQLRYLQTLNTISAEKNSTIVFPLPIDLITYFLKTNEATTQQNARAAAAAIGNTPPPLQLAPQQQMGQQQQPQYQQPQQQQQQYQPQQQQQQQQQQPQQQDQLYQQGQQISSAM
# B6: ref(2)P (protein)
# chain: MPEKLLKITYQGAGPQKKINAYLRMPSQNYTILRREIELYLFQERQLPKCDVRTFWIDADKDEIEIVNQNDYEIFLAKCESNMHVQVAPLAPVEEPKATKQEGSSANAEAPSVDDPSNFTIHDAVECDGCGLAPLIGFRYKCVQCSNYDLCQKCELAHKHPEHLMLRMPTNNGPGMVDAWFTGPGLGRRSGRRSRGHCPFQETNQADPAGEPARDSRRERRQARRHAGVLTQFVEMMTNLPLNTTTATAPAEPQKPKAAEQTESPPQAEPTVTAEKAAESEAKPTEPKKVNTDQSVPRTEDPVTTPRSTQPTTPVINLDNISQIVPPEYMSAGIEILNNFSEMFSKIIDTTEGGDSGIFAPSTTPSAENKKPEEQGQSSGQSGASSANQSAVPSAAPSANQSNVPSANQSATPSISGSIPDAQLETEPLNPKPSETTTETEQERRRSDSLDPEWQLIDNAYSANNSNLINLDTTNPTAAPQEPVRDFGQLGELLRQHMNEEARVEQASANTQTAQVDTVSTSTSTTSVTTNSVGTSPAAPDDKRTVPVYHTDESINKSIHAMMAMGFSNEGAWLTQLLESVQGNISAALDVMNVSQNRN
# B7: hig (protein)
# chain: MWSRQRMRHKPLWALISLTVLLLVLDKSNANTEPVETSTTSEPDASPGCRAPDVRFTIVKPEATTEQPLAKFETTQIYLPEDFTTADVEFVDSVPRHPNENHAAVINPYSLDLGDDHLHVGDAAASLVGDDDLGDEDEDHHGDPEDKRLNANRKQGKRRRAGSGRRRRIENENGQTGRGRGSRYKRHAILHDTEASPETDRWAGSKLAAEGDVYYVHIADILKSREPNRELKSKLHKLKMKARLNKCLAEGGKEKCTRLLKKKPKKKVVEKEQTLKKEKKFPKEEQSKEKVPENGQTPKEDELELDHPETAAAHHRRRGDSHAAELDQRDRSPRWRRRRSTEFKGDLGQLPPESGIGPEPEPLADQDLKDLQQYGNQSSSARVALLWQRVKRKSGKTTGALSRPKGGGDSSSKTTSRKDKGIYDEEAGYTPIHPDDPEFDEEEEEDEEVDILQQFTEVSEIRFPGEIGPMGDRRLCKIRCVKGKWVGPLCATNEEDDNGNVKFQPLYKSCHVNRIPSHLLLSYRNISVTPIPPNRGWRKTRLSKSTLLSNTEINVGWDLPHGHSLQARCQELGIYKLLGESRVLCSNGLWAPRMPSCVPTTVLTNYSEDSAPSIRIKIFNGSHSFEPSGVMAVPPHSTVLMDCMYPRVRGTPEWSWTSWYMQYSTGWSPAQEEKAVRYRLSIKNIENNDSGTFTCTSPRGLTNSIAVVVATSTCPQLTEPLAPLKLRLEGNKLGQRAHYECPEGFRLDGAWNATCLASGNWSSPTPTCHAIQCPRLELDDPHLSLIELNTSAWGRAVFKCQWGFKLTGPAQLDCEPSGVWSGPVPRCKVIQCVMPVAPLNGRIGGTSLSQRRLTVGALVTFSCNDGHSLVGESSIICTENGQWSHSPPFCKSQCPYPGDPPNGLIAPLKFNYDAGDYLSVQCRPGFVQSYEGPPERPKCQPDGRWSGPMPKCKSYEEV
# B8: Pfdn2 (protein)
# chain: MSTESAKPALSQEAIVAQFQQLRNEQRNLVNSLNTLEMDLREHKTVIETLEAADPERKCFRQIGGVLCERTVKEVLPQLVENKDFIAKTIQMVTNDLSKKGSELNKFKEEHNIKIRGEHLVAEGAKGDDAEDKAENRNVLVFN
# B9: Psc (protein)
# chain: MMTPESKAIQPAAATTKQTAEATATTTMAHTQQKSQLSTLAKTTTTTATNKAAKSVVSNANSSGNNSSKKLALSQSQKTTTTTTPPTTTTTTTAAAAAEATTNADKMQKQQQLKQQLFAACSIKVKSENTLATTANAALAAATTTTTTATPALATGKAAKTILENGIKKESTPPAVESVEASSSSSSSSSSSSSSSSSWPTTRRATSEDASSNGGASADEEKSEEDPTAAVAASSTATTTSDLATTSRPRPVLLTAVNPHIICHLCQGYLINATTIVECLHSFCHSCLINHLRKERFCPRCEMVINNAKPNIKSDTTLQAIVYKLVPGLYERELMRKRAFYKDRPEEAALATPEQRGDDTEHLIFSPSDDMSLSLEYAELGELKTDSEPELVDTLRPRYLQCPAMCRVSHLKKFVYDKFEIDAQRFSIDIMYKVKTIVLLDYYTLMDIAYIYTWKRDAPMRFYYRVYESPQPLVKPAPRRVLPLKLEKQERENQEQQLAVEVASSKVEPVSLPEDQKAEASIKVEEQESTREIVKEVIKDVAATPPTETLKLVINRNMLDKREKSHSPQMSSKSSSKSSPCTPVSSPSEPNIKLKIDLSKQNSVTIIDMSDPERREIVKPLKPEKESRSKKKDKDGSPKSSSSSSSSSSGERKRKSPSPLTVPPLTIRTERIMSPSGVSTLSPRVTSGAFSEDPKSEFLKSFALKPIKVKVESPERTLNNRAITPPSPSVQQSASPKSKGNNLDDSILMKPPSCMPPKSIASSKRKSKEPVKAVSKKQKLSPPLPTVDFKIRLPVTNGNSSGTASPKIEKPLMPPPAKPPMLAPRKLQPSAQFAPPPSPIHHHAGVQMSAPGNRTPIAKRYQPILPKASRPNPFANIPNDVNRLLKDAGTEIKSIGGGSVENNSNAAQKPHLYGPKGESKMGPPALPATTPSQGNKNVGKQAGNLPMSAPPNKGNSSNNYLNLALFNSSKCKGKEAPPGCRTPMYTPNSPIYSPSSPQYVPSYNIPTMPTYKYTPKPTPNSGSGNGGSGSYLQNMLGGGNGGSLGGLFPSPPTKSDQNTNPAQGGGGSSSATQSGGNNGIVNNNIYMPNEDAPEKQQVKVKSLLNSCNINIPSSLSITISRDNGDSSSPNNGQHPKHKSPVNNYIEIVKLPDQPQDQVQAAKEAQKRQSPPAAVPGHLAAKLPPPPPSKAIPSPQHLVSRMTPPQLPKVATPPPPSSPRVITPPKTSPPANAAKVTPLKPVLTPTQVDKKTPSPEKRTAAQMGSHSPTASENKSPKGGPAGVANSTGGAQNGDPAAKKFRPILPRQNGMPELAPKLPTLAPFVGFNPLQNPAAGKKVPPSKKSPNAGAAAHQSGQQKLVNGGQSQPAQQKTSPPAQKNQQQVKKVSKNPTPPPPSLPAVGKMMPHPVMHSQNAPLSIASSASAAAVASGQLDLSNFLKENLRRVHAAQAAQAAQVAAAANQSNMMYNLAQMGHMTPAMYNYQQAYFREQLSRMQRVGNEVFNDYLQKLKTAAATGGGGPVEGELKPMLPTVTLPSPGATPPAASPKTSPLPAGKLTAAATAPQTKGNSSSGAANARQQTAATGNNGATVPAASLPPATKSK
# Tests used:
# Experiment in all cases: MAPPIT interaction score (arbitrary units); higher = stronger binary interaction signal, active = hit call of the paper
# Pdha = settings: pair source set: Lit-BM-16
# Pgd = settings: MAPPIT configuration: N-N; pair source set: DPIM
# qua = settings: MAPPIT configuration: N-N; pair source set: DPIM
# Pfdn1 = settings: MAPPIT configuration: N-N; pair source set: Curagen_high_conf
# Pex3 = settings: MAPPIT configuration: N-C
# Pgam5 = settings: MAPPIT configuration: N-N; pair source set: DPIM
# Pex14 = settings: MAPPIT configuration: N-C; pair source set: screen_3
# Pbgd = settings: pair source set: RRS
# ScpX = settings: MAPPIT configuration: N-N; pair source set: Curagen_high_conf
# SsRbeta = settings: MAPPIT configuration: N-C; pair source set: screen_3
# Pfdn5 = settings: pair source set: Lit-BM-16
# Pc = settings: pair source set: Lit-BM-16
# 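Also: HEK293T cells with Epo stimulation, STAT-responsive firefly luciferase reporter, fold induction versus unstimulated cells divided by the larger fold induction of two negative controls lacking either bait or prey.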
binder,measurement,setting,value
B1,MAPPIT interaction score,Pdha; MAPPIT configuration: N-C,0.121
same,MAPPIT interaction score,Pdha; MAPPIT configuration: N-N,0.456
same,MAPPIT interaction score,Pgd,-0.835
same,MAPPIT interaction score,qua,-0.463
B2,MAPPIT interaction score,Pfdn1,0.767
B3,MAPPIT interaction score,Pex3; pair source set: screen_4,-0.663
B4,MAPPIT interaction score,Pgam5,2.9 (active)
B5,MAPPIT interaction score,Pex14,2.47
B6,MAPPIT interaction score,Pbgd; MAPPIT configuration: N-C,-0.0221
same,MAPPIT interaction score,Pbgd; MAPPIT configuration: N-N,0.0139
same,MAPPIT interaction score,ScpX,0.0182
B7,MAPPIT interaction score,Pex3; pair source set: screen_3,1.39
same,MAPPIT interaction score,SsRbeta,-0.0878
B8,MAPPIT interaction score,Pfdn5; MAPPIT configuration: N-C,2.36
same,MAPPIT interaction score,Pfdn5; MAPPIT configuration: N-N,5.93 (active)
B9,MAPPIT interaction score,Pc; MAPPIT configuration: N-C,1.11
same,MAPPIT interaction score,Pc; MAPPIT configuration: N-N,-0.137
